Bioassay records from PubChem.
C diff HTS = C. difficile growth inhibitors, primary screen, HTS. Clostridium difficile clinical isolate growth, OD600, 24 h; active compounds read low. growth activity, negative = inhibition, % at 16 µg/mL (by protocol). hit rate 0.25% among 86,000. AID 1259249, 2017;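 active = mean growth activity at or below -80% and every replicate also at or below -80%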;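 also: 0% = DMSO wells and -100% = levofloxacin 16 µg/mL wells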
Pf Dd2 growth = P. falciparum Dd2 growth inhibitors, primary screen, SYBR Green fluorescence, single dose replicates | activity change, % at 10 µM | 72 h; active compounds read low | hit rate 2.3% among 94,000; in the data active = activity change below about -80%
T cruzi growth = T. cruzi intracellular proliferation inhibitors, primary screen, cell-based, beta-gal Tulahuen parasites, NIH3T3 host, luminescence. AID 624255, 2012. hit rate 5.9% among 77,000. T. cruzi beta-gal in NIH3T3, GalScreen luminescence, 90 h. inhibition, % at 8.34 µM;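 active = mean inhibition above about 93%, with at least 55% of replicates each passing it, limit read from the data, passing the limit was not always enough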
An asterisk follows results filed as active; · = not tested or not shown; ! = not active in a repeat. Rows were chosen to be rich in hits. Some 6.8% of all compounds tested hit in one or more screens of this group.

SMILES | C diff HTS | Pf Dd2 growth | T cruzi growth
COc1ccc2c3c([nH]c2c1)[C@H](CO)N(C(=O)c1cccc(F)c1)CC31CCN(C(=O)c2ccccc2)CC1 | -10 | -39 | ·
C[C@@H]1CN([C@H](C)CO)C(=O)Cc2cc(NC(=O)Nc3ccc4c(c3)OCO4)ccc2O[C@H]1CN(C)CC1CCCCC1 | -17 | 6 | 16
CCCC(=O)N1CCC2(CC1)CN(C(=O)Nc1cccc(F)c1)[C@@H](CO)c1c2c2ccc(OC)cc2n1C | -17 | -64 | ·
CC(C)C#Cc1ccc([C@@H]2[C@H]3CN(C(=O)Cc4ccccc4)CC(=O)N3[C@H]2CO)cc1 | -15 | -61 | ·
O=S(=O)(c1ccc(-c2ccccc2)cc1)N1C[C@@H]2N[C@H](C1)C2c1ccc(-c2ccccc2)cc1 (stereo partly specified) | 13 | -87*! | ·
C[C@H](CO)N1C[C@H](C)[C@@H](CN(C)C(=O)Nc2ccc3c(c2)OCO3)Oc2ccc(NC(=O)Nc3ccc(C(F)(F)F)cc3)cc2CC1=O | 5 | -93* | ·
N#Cc1cccc(-c2ccc(C3[C@@H]4CN(C(=O)Nc5ccc(C(F)(F)F)cc5)C[C@H]3N4)cc2)c1 (stereo partly specified) | -94* | -84*! | ·
C[C@@H]1CN([C@@H](C)CO)C(=O)c2cccc(NC(=O)Nc3ccc(C(F)(F)F)cc3)c2O[C@@H]1CN(C)S(=O)(=O)c1ccc(Cl)cc1 | · | -67 | 107*
CN(C)C(=O)c1ccc(-c2ccc([C@H]3[C@H](CO)N4C(=O)CN(C(=O)C5CC5)C[C@@H]34)cc2)cc1 | 1 | -13 | ·
CO[C@@H]1CN(C)C(=O)c2ccc(NC(=O)NC(C)C)cc2OC[C@H](C)N(Cc2ccccn2)C[C@@H]1C | · | -16 | 35
COCc1cn([C@@H]2C[C@@H]3O[C@H](CO)CC[C@@H]3O[C@@H]2CCc2ccc(-c3ccc(OC)cc3)cc2)nn1 | -29 | -94* | ·
C[C@H]1CCCCO[C@H](CN(C)Cc2ccc(C(F)(F)F)cc2)[C@@H](C)CN([C@@H](C)CO)C(=O)c2cc(NC(=O)Nc3ccccc3)ccc2O1 | 5 | -6 | 68
COc1ccc(NC(=O)Nc2ccc3c(c2)CC(=O)N([C@@H](C)CO)C[C@H](C)[C@@H](CN(C)Cc2ccc(C(=O)Nc4ccccc4N)cc2)O3)cc1 | -2 | -88* | ·
Cc1ccccc1S(=O)(=O)N1CC(=O)N2[C@H](C1)[C@@H](c1ccc(C#Cc3ccccc3)cc1)[C@@H]2CO | -1 | -82* | ·
C[C@@H]1CN([C@@H](C)CO)C(=O)c2cc(NS(=O)(=O)c3ccccc3)ccc2O[C@H]1CN(C)Cc1ccc(C(=O)Nc2ccccc2N)cc1 | -1 | -83* | ·
O=C(Nc1cccc(F)c1)N1CCCCN2[C@H](CO)[C@H](c3ccc(C#Cc4cccnc4)cc3)[C@@H]2C1 | -9 | -71 | 41
C[C@@H]1CCCCO[C@@H](CN(C)C(=O)Nc2ccccc2)[C@H](C)CN([C@@H](C)CO)C(=O)c2cc(NC(=O)Cc3ccccc3)ccc2O1 | · | -26 | -28
CCCN(C)C[C@H]1OCCCC[C@H](C)Oc2ccc(NS(=O)(=O)c3ccc(OC)cc3)cc2C(=O)N([C@H](C)CO)C[C@H]1C | 1 | -86* | 82
COc1ccccc1C#Cc1ccc([C@@H]2[C@@H](C#N)N(C(=O)C3CCC3)[C@@H]2CO)cc1 | 13 | -11 | 80
O=C1CN(S(=O)(=O)c2ccccc2)C[C@@H]2[C@H](c3ccc(C#CCc4ccccc4)cc3)[C@@H](CO)N12 | 11 | -84* | ·
COc1ccccc1NC(=O)N(C)C[C@H]1OCc2ccccc2-c2c(n(C)c3ccccc23)C(=O)N([C@H](C)CO)C[C@@H]1C | · | -10 | -113
O=C(C[C@H]1CC[C@@H]2[C@H](COC[C@@H](O)CN2S(=O)(=O)c2ccccc2)O1)NCc1ccc(-c2ccccc2)cc1 | 43 | -31 | 77
C[C@@H]1CN([C@@H](C)CO)C(=O)c2ccccc2-c2ccccc2CO[C@@H]1CN(C)Cc1cccc(C(F)(F)F)c1 | 18 | -82* | ·
O=C(C[C@H]1CC[C@@H]2[C@H](COC[C@H](O)CN2Cc2ccc3c(c2)OCO3)O1)Nc1ccccc1 | -4 | -2 | 50
CO[C@H]1CN(C)C(=O)c2cc(NC(=O)c3ccc(-c4ccccc4)cc3)ccc2OC[C@H](C)NC[C@H]1C | · | -92* | ·
Cc1ccc(S(=O)(=O)Nc2ccc3c(c2)C(=O)N([C@H](C)CO)C[C@@H](C)[C@@H](CN(C)S(=O)(=O)c2ccccc2)OCCCC[C@H](C)O3)cc1 | -6 | -71 | 94
C[C@H]1CN([C@@H](C)CO)C(=O)c2ccccc2-c2ccccc2CO[C@@H]1CN(C)Cc1cccc(C(F)(F)F)c1 | 28 | -16 | ·
